PubChem BioAssay (NCATS)
Records with an inconclusive call do not appear. Activity calls are given as the source filed them. Unless noted, calls follow the shape of the dose curve; as a rule, active = well fitted curve in the direction sought with a large enough effect; inconclusive = small, poorly fitted or top-dose-only effect, or another doubt; inactive = no such curve, though single readings can be large; an effect the other way counts as inactive or inconclusive.

Columns and labels:
[1] = Cell Viability - LYMP2-004 (AID 966);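 also: plate controls were DMSO only for no effect and tetraoctylammonium bromide control for full effect; nearly all actives have a fitted effect of over 65% in size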
Procedure, shortened: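 Luminescent ATP read-out (CellTiter-Glo, 30 min RT) after 24 hr compound exposure at 37 C; 2500 lymphoblastoid cells/well, complete medium. Decrease in ATP = cytotoxicity; AC50 from standard Hill model.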

[2] = Cell Viability - LYMP2-005 (AID 967);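 also: series mostly up to about 92 µM; plate controls were DMSO only for no effect and 92 µM tetraoctylammonium bromide control for full effect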
Procedure, shortened: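 Luciferase-based ATP quantitation served as the viability measure in human lymphoblastoid LYMP2-005 cells exposed to test compounds for 24 h at 37 C in complete culture medium. Potency (AC50) was obtained by fitting concentration-response curves with the Hill equation.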

[3] = Cell Viability - LYMP2-009 (AID 968);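 also: series mostly up to about 92 µM; 0% = DMSO alone and the full-kill end = tetraoctylammonium bromide at 92 µM; nearly all actives have a fitted effect of over 55% in size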
[4] = Cell Viability - LYMP2-011 (AID 969);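 also: 0% = DMSO only and full inhibition = 92 µM tetraoctylammonium bromide; nearly all actives have a fitted effect of over 60% in size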
Procedure, shortened: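 Luminescent ATP read-out (CellTiter-Glo, 30 min RT) after 24 hr compound exposure at 37 C in human lymphoblastoid cells, 2500 cells/well. Decreasing ATP indicates cytotoxicity; AC50 from standard Hill fit.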

[5] = Cell Viability - LYMP2-013 (AID 970);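 also: series mostly up to about 92 µM; 0% = DMSO only and full inhibition = tetraoctylammonium bromide control; nearly all actives have a fitted effect of over 55% in size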
Procedure, shortened: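 CellTiter-Glo luminescence (cellular ATP) read after 30 min at RT. Cells: human lymphoblastoid line, 2500/well, 24 hr compound exposure at 37 C. Tetraoctylammonium bromide positive control; AC50 via standard Hill fit of qHTS titrations.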

[6] = Cell Viability - LYMP2-015 (AID 971);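 also: 0% = DMSO only and full effect = 92 µM tetraoctylammonium bromide; nearly all actives have a fitted effect of over 55% in size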
Procedure, shortened: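 qHTS cytotoxicity: 2500 cells/well, 5 hr 37 C, compound 24 hr 37 C, CellTiter-Glo 30 min RT, luminescence. Loss of ATP = toxicity; AC50 via standard Hill fit.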

[7] = Cell Viability - LYMP2-017 (AID 972); also: series mostly up to about 92 µM; % is scaled to controls: 0 for no effect and ±100 for the full control effect; nearly all actives have a fitted effect of over 55% in size
Procedure, shortened: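 Luminescent ATP read-out (CellTiter-Glo, 30 min RT) reports viable cell number. Cells: human lymphoblastoid line, 2500 per well, 5 hr preincubation, 24 hr compound exposure at 37 C. AC50 is derived from qHTS concentration-response data using the standard Hill model.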

[8] = Cell Viability - LYMP2-021 (AID 974)
Procedure, shortened: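 ATP luminescence (CellTiter-Glo, 30 min RT) after 24 h compound exposure at 37 C; 2500 human lymphoblastoid cells/well, 5 h settle beforehand. Cytotoxicity = concentration-dependent ATP drop, AC50 by Hill fit.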

[9] = Cell Viability - LYMP2-023 (AID 975)
Procedure, shortened: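 CellTiter-Glo luminescence after 30 min at room temperature; decrease in intracellular ATP reflects toxicity. Cells: human lymphoblastoid line, 2500/well, 24 hr compound exposure at 37 C. AC50 fitted to standard Hill equation from concentration-response.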

[10] = Cell Viability - LYMP2-025 (AID 976);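 also: series mostly up to about 92 µM; plate controls were DMSO only for no effect and tetraoctylammonium bromide control for full effect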
Procedure, shortened: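 CellTiter-Glo luminescence (cellular ATP) after 24 h compound exposure at 37 C; LYMP2-025 human lymphoblastoid cells, 2500/well, complete medium. Tetraoctylammonium bromide positive control. AC50 by Hill equation fit of qHTS concentration-response.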

[11] = Cell Viability - LYMP2-002 (AID 977);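 also: series mostly up to about 92 µM; plate controls were DMSO only for no effect and 92 µM tetraoctylammonium bromide for full effect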
Procedure, shortened: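 In this qHTS viability screen, 2500 human lymphoblastoid cells per well receive compound for 24 hr at 37 C, and luciferase-based ATP luminescence gives the viability signal. Tetraoctylammonium bromide serves as positive control.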

[12] = Cell Viability - LYMP2-006 (AID 978); also: series mostly up to about 92 µM; % is scaled to controls: 0 for no effect and ±100 for the full control effect; nearly all actives have a fitted effect of over 60% in size
Procedure, shortened: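 In this cytotoxicity screen, the human lymphoblastoid line grew in complete medium with test compounds for 24 hr at 37 C. Cellular ATP served as the viability signal.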

[13] = Cell Viability - LYMP2-007 (AID 979);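 also: cells exposed to compound for 24 h before reading; 0% = DMSO only and the negative end = 92 µM tetraoctylammonium bromide; nearly all actives have a fitted effect of over 60% in size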
Procedure, shortened: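 qHTS cytotoxicity: 2500 cells/well, 5 hr 37 C settle, compound 24 hr 37 C, CellTiter-Glo 30 min RT, luminescence. Decrease in ATP = toxicity. AC50 by standard Hill equation; tetraoctylammonium bromide positive control.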

[14] = Cell Viability - LYMP2-008 (AID 980); also: % is scaled to controls: 0 for no effect and ±100 for the full control effect; nearly all actives have a fitted effect of over 60% in size
Procedure, shortened: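 Luminescent ATP read-out (CellTiter-Glo, 30 min RT) after 24 hr compound exposure at 37 C of human lymphoblastoid cells in complete medium. Decrease in ATP taken as cytotoxicity; AC50 derived by standard Hill fit of qHTS concentration-response data.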

[15] = Cell Viability - LYMP2-010 (AID 981)
Procedure, shortened: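 qHTS cytotoxicity, 1536-well: 2500 cells/well, 5 hr settle, 24 hr compound at 37 C, CellTiter-Glo 30 min RT, luminescence read. Decrease in ATP = toxicity; AC50 via standard Hill equation. Positive control tetraoctylammonium bromide.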

[16] = Cell Viability - LYMP2-012 (AID 982)
[17] = Cell Viability - LYMP2-014 (AID 983);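 also: series mostly up to about 92 µM; plate controls were DMSO only for no effect and 92 µM tetraoctylammonium bromide for full effect; nearly all actives have a fitted effect of over 50% in size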
Procedure, shortened: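 2500 cells/well, 5 hr 37 C; cpd 24 hr 37 C, complete medium; CellTiter-Glo 30 min RT, luminescence; ATP loss = toxicity; AC50 via Hill eqn; tetraoctylammonium bromide positive control.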

[18] = Cell Viability - LYMP2-016 (AID 984)
Procedure, shortened: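 Concentration-dependent ATP depletion measured in LYMP2-016 lymphoblastoid cells, 24 h, 37 C; luciferase-based luminescent detection; Hill-equation AC50.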

[19] = Cell Viability - LYMP2-018 (AID 985);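 also: plate controls were DMSO only for no effect and tetraoctylammonium bromide at 92 µM for full effect; nearly all actives have a fitted effect of over 50% in size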
Procedure, shortened: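 2500 cells/well; 5 hr 37 C; cmpd 24 hr 37 C, complete medium; CellTiter-Glo 30 min RT; luminescence. Tetraoctylammonium bromide positive control. AC50 via Hill fit.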

[20] = Cell Viability - LYMP2-020 (AID 986)
Procedure, shortened: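 qHTS, 2500 cells/well; 5 hr then 24 hr compound exposure, 37 C; CellTiter-Glo luminescence after 30 min RT; ATP decrease taken as cytotoxicity; AC50 via Hill equation; tetraoctylammonium bromide positive control.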

[21] = Cell Viability - LYMP2-022 (AID 987)
Procedure, shortened: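 Luminescent ATP read-out (CellTiter-Glo, 30 min, RT) after 24 hr, 37 C compound exposure of 2500 human lymphoblastoid cells/well in complete medium. Cytotoxicity taken as concentration-dependent ATP loss; AC50 from standard Hill equation.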

[22] = Cell Viability - LYMP2-024 (AID 988)
Procedure, shortened: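 ATP-based luminescence (CellTiter-Glo, 30 min RT) after 24 h compound exposure at 37 C of 2500 lymphoblastoid cells/well; decrease in ATP taken as cytotoxicity. qHTS concentration-response fitted to standard Hill equation for AC50.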

[23] = Cell Viability - LYMP2-026 (AID 989); also: % is scaled to controls: 0 for no effect and ±100 for the full control effect; nearly all actives have a fitted effect of over 50% in size
Procedure, shortened: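 qHTS cytotoxicity: 2500 cells/well, 5 hr 37 C, compound 24 hr 37 C, CellTiter-Glo 30 min RT, luminescence. Tetraoctylammonium bromide positive control. AC50 via standard Hill fit.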

[24] = Cell Viability - LYMP1-002 - Assay at 24 hr (AID 993); also: % is scaled to controls: 0 for no effect and ±100 for the full control effect
Procedure, shortened: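 CellTiter-Glo luminescence (intracellular ATP) after 24 h compound exposure, 37 C, in LYMP1-002 human lymphoblastoid cells; decreased ATP taken as cytotoxicity. AC50 from standard Hill fit of concentration-response curves.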

[25] = Cell Viability - LYMP1-002 - Assay at 40 hr (AID 994)
Procedure, shortened: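 qHTS cytotoxicity; 2500 cells/well, 5 hr 37 C settle, compound 40 hr 37 C. CellTiter-Glo, 30 min RT, luminescence (ATP). Concentration-response, Hill fit → AC50. Pos. ctrl tetraoctylammonium bromide.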

[26] = target: ATP-dependent 6-phosphofructokinase (Trypanosoma brucei brucei) (UniProt O15648); experiment: qHTS Assay to Find Inhibitors of T. brucei phosphofructokinase: hit validation (AID 492961);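 also: luminescence reports ADP formed as PFK phosphorylates fructose-6-phosphate with ATP; series mostly up to about 51 µM; % is scaled to controls: 0 for no effect and ±100 for the full control effect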
Procedure, shortened: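 Percent activity derived from corrected luminescence, normalized between 0x and 1x enzyme controls, then fitted to concentration-response curves. Conditions: 1.25 nM PFK, 0.1 mM ATP, 0.5 mM F6P, 45 min RT.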

[27] = target: Ubiquitin carboxyl-terminal hydrolase 1 (Homo sapiens) (UniProt O94782); experiment: Inhibitors of USP1/UAF1: Pilot qHTS (AID 504865);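 also: rhodamine fluorescence freed from ubiquitin-rhodamine substrate followed over time; top concentration of the series differs between compounds; % is scaled to controls: 0 for no effect and ±100 for the full control effect; nearly all actives have a fitted effect of over 35% in size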
Sequence of Ubiquitin carboxyl-terminal hydrolase 1 (Homo sapiens) (O94782 whole entry, looked up): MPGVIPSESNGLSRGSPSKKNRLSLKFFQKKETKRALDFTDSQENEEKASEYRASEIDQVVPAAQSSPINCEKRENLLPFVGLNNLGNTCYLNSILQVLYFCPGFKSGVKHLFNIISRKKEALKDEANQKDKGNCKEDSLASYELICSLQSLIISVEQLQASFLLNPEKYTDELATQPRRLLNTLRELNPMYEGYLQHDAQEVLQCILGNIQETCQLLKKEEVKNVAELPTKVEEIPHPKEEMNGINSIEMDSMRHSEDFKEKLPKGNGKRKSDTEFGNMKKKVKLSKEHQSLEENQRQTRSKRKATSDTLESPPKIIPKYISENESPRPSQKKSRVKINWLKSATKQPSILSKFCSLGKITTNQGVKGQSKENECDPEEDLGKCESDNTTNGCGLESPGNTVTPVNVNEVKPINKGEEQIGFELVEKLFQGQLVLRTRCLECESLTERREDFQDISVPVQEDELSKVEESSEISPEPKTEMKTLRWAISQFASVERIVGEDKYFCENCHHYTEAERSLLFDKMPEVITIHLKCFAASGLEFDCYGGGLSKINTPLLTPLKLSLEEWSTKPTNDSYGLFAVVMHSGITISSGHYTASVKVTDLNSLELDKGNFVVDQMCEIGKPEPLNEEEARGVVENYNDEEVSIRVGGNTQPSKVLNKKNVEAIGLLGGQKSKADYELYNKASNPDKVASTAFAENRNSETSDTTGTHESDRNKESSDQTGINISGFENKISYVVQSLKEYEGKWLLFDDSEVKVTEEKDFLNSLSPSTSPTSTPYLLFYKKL
Procedure, shortened: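 Enzyme-free wells gave the negative control, while test wells held 1nM USP1/UAF1 preincubated with compound for 15 min at room temperature. Ub-Rho at 150nM final started the reaction, and fluorescence at 480/540 nm was recorded kinetically.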

[28] = target: Estrogen receptor (Homo sapiens) (UniProt P03372); experiment: qHTS assay for small molecule antagonists of estrogen receptor alpha signaling (AID 588513; active = well fitted curve in the direction sought with a large enough effect in the signal ratio, with a control signal flat, not every such curve was filed as active; the % refers to the signal ratio; also: % is scaled to controls: 0 for no effect and ±100 for the full control effect)
Sequence of Estrogen receptor (Homo sapiens) (P03372 whole entry, looked up): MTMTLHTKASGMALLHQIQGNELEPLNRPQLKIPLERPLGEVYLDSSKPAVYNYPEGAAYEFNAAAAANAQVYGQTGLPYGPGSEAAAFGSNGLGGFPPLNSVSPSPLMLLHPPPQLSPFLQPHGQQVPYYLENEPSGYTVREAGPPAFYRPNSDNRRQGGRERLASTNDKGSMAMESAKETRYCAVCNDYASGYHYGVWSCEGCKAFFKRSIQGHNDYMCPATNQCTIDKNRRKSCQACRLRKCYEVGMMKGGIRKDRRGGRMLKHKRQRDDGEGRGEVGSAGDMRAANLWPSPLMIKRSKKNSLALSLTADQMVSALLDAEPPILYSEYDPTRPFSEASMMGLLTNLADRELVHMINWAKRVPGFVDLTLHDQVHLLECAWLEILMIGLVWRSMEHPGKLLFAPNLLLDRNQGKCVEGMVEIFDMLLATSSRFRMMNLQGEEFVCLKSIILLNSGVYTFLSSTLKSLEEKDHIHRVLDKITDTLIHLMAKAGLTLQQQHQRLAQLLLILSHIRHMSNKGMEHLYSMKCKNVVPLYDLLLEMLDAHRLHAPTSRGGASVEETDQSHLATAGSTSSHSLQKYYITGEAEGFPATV
Procedure, shortened: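 Antagonist-mode qHTS in ER-alpha-UAS-bla HEK 293 cells: compound titration, 0.5nM estradiol for 18 h, CCF4 fluorescence, Hill-derived IC50.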

[29] = target: Estrogen receptor (Homo sapiens) (UniProt P03372); experiment: qHTS assay for small molecule agonists of estrogen receptor alpha signaling (AID 588514; calls by dose curve;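 also: 0% = vehicle only and 100% = reference agonist; nearly all actives have a fitted effect of over 70% in size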)
Procedure, shortened: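 Read-out: CCF4 fluorescence from a beta-lactamase reporter in ER-alpha-UAS-bla HEK 293 cells after 18 hrs of compound exposure at 37 C. Normalized to 20 nM 17-beta-estradiol (100%) and DMSO (0%).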

[30] = target: Bile acid receptor (Homo sapiens) (UniProt Q96RI1); experiment: qHTS assay for small molecule antagonists of farnesoid X receptor signaling (AID 588526; calls by dose curve; also: % is scaled to controls: 0 for no effect and ±100 for the full control effect)
Sequence of Bile acid receptor (Homo sapiens) (Q96RI1 whole entry, looked up): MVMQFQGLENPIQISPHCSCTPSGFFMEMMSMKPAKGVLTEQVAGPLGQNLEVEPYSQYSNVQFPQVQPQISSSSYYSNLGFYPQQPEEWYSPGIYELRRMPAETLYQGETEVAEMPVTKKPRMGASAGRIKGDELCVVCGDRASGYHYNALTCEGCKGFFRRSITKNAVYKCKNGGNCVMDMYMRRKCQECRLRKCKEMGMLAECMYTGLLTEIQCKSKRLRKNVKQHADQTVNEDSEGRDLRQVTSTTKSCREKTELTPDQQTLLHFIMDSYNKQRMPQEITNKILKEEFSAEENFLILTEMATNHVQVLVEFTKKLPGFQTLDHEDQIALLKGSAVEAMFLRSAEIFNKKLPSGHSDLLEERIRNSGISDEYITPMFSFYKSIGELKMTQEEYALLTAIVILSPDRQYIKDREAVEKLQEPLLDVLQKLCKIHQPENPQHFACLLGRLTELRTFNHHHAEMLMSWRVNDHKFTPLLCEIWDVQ
Procedure, shortened: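 Concentration-response titrations were fitted to the Hill equation for half-maximal inhibition and maximal response, with data normalised to 50 uM chenodeoxycholic acid and DMSO control wells. Cells: FXR-UAS-bla HEK293T, dialyzed FBS.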

[31] = target: Glucocorticoid receptor (Homo sapiens) (UniProt P04150); experiment: qHTS assay for small molecule antagonists of glucocorticoid receptor signaling (AID 588533; active = well fitted inhibition curve with a large enough effect in the signal ratio, with a control signal flat, not every such curve was filed as active; the % refers to the signal ratio)
Sequence of Glucocorticoid receptor (Homo sapiens) (P04150 whole entry, looked up): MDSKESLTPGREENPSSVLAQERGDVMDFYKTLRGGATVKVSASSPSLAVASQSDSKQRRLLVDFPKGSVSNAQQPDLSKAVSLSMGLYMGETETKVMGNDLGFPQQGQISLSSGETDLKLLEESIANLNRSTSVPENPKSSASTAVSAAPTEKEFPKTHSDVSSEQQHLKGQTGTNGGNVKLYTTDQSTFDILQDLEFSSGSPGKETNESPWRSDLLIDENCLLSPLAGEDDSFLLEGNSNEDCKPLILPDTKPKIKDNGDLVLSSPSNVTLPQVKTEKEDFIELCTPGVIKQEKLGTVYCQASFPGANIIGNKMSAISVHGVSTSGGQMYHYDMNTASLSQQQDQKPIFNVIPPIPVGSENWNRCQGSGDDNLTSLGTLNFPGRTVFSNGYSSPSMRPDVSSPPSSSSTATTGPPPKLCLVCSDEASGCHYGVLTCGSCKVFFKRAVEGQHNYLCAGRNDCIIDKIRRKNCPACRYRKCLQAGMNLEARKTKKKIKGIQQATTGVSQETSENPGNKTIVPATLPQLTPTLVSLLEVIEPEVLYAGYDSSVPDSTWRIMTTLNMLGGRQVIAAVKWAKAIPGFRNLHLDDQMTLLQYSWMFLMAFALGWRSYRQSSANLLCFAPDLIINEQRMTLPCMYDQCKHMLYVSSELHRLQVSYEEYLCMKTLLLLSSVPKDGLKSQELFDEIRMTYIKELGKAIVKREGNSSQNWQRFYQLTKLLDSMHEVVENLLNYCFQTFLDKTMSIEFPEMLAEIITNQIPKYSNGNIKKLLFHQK
Procedure, shortened: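 Antagonist-mode qHTS: compound titrations added to GRE-bla HeLa cells, then dexamethasone 2 nM final; 18 h, 37 C. CCF4 FRET fluorescence normalized to dexamethasone and DMSO; IC50 from Hill fit.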

[32] = target: Peroxisome proliferator-activated receptor gamma (Homo sapiens) (UniProt P37231); experiment: qHTS assay for small molecule agonists of peroxisome proliferator-activated receptor gamma signaling (AID 588536; active = well fitted curve in the direction sought with a large enough effect in the signal ratio, with a control signal flat, not every such curve was filed as active; the % refers to the signal ratio;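 also: 0% = DMSO basal wells and 100% = rosiglitazone at 2 µM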)
Procedure, shortened: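 Beta-lactamase reporter read-out: CCF4 fluorescence (ex 405, em 460/530 nm) after 2 h at RT. HEK293 GeneBLAzer cells were treated for 16 h at 37 C. Hill fits gave EC50 and efficacy versus 2 uM rosiglitazone (100%) and DMSO (0%).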

[33] = qHTS assay for small molecule agonists of retinoid X receptor alpha signaling (AID 588544; calls by dose curve); conditions: HEK293T RXRa-UAS-bla, beta-lactamase reporter, 18 h; 530 nm emission
[34] = target: Retinoic acid receptor RXR-alpha (Homo sapiens) (UniProt P19793); experiment: as above
[35] = target: Thyroid hormone receptor beta (Homo sapiens) (UniProt P10828); experiment: qHTS assay for small molecule agonists of thyroid hormone receptor beta signaling (AID 588545; calls by dose curve)
Sequence of Thyroid hormone receptor beta (Homo sapiens) (P10828 whole entry, looked up): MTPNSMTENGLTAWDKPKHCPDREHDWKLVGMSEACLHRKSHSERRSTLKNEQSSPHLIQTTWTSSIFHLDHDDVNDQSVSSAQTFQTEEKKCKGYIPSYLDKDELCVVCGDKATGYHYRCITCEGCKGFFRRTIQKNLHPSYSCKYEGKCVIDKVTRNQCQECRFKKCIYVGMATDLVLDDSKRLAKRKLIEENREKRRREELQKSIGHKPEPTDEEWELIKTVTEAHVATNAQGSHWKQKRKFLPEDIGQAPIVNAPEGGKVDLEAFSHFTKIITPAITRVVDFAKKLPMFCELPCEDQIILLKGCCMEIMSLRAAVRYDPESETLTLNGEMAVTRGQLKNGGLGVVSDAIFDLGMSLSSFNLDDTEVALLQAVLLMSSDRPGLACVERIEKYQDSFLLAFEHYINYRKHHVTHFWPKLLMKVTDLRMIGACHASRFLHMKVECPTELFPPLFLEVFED
Procedure, shortened: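 In this cell-based screen, titrated compounds act on HEK 293 cells held in medium with 2% charcoal/dextran FBS, NEAA and pyruvate for 18 hrs at 37 C. Responses are expressed relative to T3 (10 nM) as 100% and basal DMSO as 0%.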

[36] = target: Thyroid hormone receptor beta (Homo sapiens) (UniProt P10828); experiment: qHTS assay for small molecule antagonists of thyroid hormone receptor beta signaling (AID 588547; active = well fitted inhibition curve with a large enough effect in the signal ratio, with a control signal flat, not every such curve was filed as active; the % refers to the signal ratio); conditions: TR-UAS-bla HEK293, beta-lactamase ratio, antagonist mode, 18 h
Procedure, shortened: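 TR-UAS-bla GripTite HEK293 cells in 2% charcoal/dextran FBS medium were preincubated 4 h at 37 C, given compound (0.59 nM to 92 uM) plus 0.4 nM T3 (final) for 18 h, then CCF4 for 2 h at RT; Hill fit gave IC50.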

[37] = target: Voltage-gated inwardly rectifying potassium channel KCNH2 (Homo sapiens) (UniProt Q12809); experiment: qHTS Assay for Small Molecule Inhibitors of the Human hERG Channel Activity (AID 588834);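 also: top concentration of the series differs between compounds; % is scaled to controls: 0 for no effect and ±100 for the full control effect; lower thallium flux fluorescence means stronger hERG block; nearly all actives have a fitted effect of over 50% in size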
Sequence of Voltage-gated inwardly rectifying potassium channel KCNH2 (Homo sapiens) (Q12809 whole entry, looked up): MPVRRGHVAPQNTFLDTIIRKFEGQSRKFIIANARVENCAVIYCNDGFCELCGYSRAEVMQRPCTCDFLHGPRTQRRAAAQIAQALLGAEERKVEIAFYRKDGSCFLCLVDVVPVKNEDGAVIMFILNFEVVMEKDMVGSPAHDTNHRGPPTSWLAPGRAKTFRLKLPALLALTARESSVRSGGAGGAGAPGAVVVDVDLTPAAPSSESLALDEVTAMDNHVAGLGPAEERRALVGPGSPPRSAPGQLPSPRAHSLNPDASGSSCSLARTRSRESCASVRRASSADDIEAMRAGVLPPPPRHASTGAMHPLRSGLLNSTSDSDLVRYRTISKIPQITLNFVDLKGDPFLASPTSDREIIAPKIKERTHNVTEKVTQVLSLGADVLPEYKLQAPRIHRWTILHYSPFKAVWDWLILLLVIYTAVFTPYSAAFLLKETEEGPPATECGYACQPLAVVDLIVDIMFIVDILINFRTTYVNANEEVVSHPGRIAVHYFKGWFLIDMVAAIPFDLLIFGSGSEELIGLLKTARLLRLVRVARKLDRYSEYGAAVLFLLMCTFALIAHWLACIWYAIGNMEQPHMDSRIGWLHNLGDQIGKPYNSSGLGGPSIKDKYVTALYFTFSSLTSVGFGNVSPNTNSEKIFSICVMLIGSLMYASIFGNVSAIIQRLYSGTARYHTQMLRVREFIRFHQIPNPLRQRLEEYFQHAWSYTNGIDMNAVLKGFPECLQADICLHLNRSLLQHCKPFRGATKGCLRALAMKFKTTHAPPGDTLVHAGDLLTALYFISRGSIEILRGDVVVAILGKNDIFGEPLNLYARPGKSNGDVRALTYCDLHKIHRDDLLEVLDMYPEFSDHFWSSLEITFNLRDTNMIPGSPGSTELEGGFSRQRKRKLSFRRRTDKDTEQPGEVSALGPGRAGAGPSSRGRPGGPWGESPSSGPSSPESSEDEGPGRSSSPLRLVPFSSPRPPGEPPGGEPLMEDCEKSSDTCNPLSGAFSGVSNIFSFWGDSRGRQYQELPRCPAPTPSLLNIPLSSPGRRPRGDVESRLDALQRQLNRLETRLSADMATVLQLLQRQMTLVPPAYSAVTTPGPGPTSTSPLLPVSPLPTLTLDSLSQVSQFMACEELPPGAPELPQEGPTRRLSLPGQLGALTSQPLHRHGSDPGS
Procedure, shortened: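 Homogeneous FluxOR thallium flux assay using hERG-expressing U2OS cells (BacMam). Compound treatment about 10 minutes preceded stimulation; reduced fluorescence taken as channel block.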

[38] = target: Luciferin 4-monooxygenase (Photinus pyralis) (UniProt P08659); experiment: Biochemical firefly luciferase enzyme assay for NPC (AID 624030);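 also: purified P. pyralis luciferase at 10 nM with luciferin and ATP substrate; series mostly up to about 59 µM; 0% = DMSO and -100% = full luciferase inhibition by PTC124 control; nearly all actives have a fitted effect of over 70% in size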
Sequence of Luciferin 4-monooxygenase (Photinus pyralis) (P08659 whole entry, looked up): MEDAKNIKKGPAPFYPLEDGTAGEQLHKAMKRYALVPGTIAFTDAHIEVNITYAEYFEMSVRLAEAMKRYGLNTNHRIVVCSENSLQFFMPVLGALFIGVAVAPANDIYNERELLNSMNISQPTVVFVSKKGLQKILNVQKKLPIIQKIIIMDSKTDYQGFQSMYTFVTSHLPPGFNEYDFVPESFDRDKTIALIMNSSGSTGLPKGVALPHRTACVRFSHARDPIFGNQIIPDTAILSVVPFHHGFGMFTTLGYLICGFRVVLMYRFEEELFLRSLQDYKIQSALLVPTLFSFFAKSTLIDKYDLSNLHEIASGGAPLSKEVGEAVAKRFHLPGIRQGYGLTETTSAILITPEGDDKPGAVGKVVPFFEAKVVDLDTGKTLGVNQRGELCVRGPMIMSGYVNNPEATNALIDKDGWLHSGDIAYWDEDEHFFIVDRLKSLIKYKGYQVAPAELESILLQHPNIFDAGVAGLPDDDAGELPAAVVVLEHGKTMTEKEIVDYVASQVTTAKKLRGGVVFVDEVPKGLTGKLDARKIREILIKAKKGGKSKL
Procedure, shortened: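 Counter-screen for direct inhibition of the luciferase enzyme by approved-drug library compounds, run at 10 nM enzyme in 50 mM Tris acetate (final). Luminescence was read within 5 min of enzyme-buffer addition and normalized to PTC124 versus DMSO (0%).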

[39] = S16 Schwann cell viability assay (CellTiter-Glo assay) (AID 624031);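 also: cellular ATP luminescence as a viability measure; series mostly up to about 58 µM; plate controls were DMSO-treated cells for no effect and cell-free wells for full effect; nearly all actives have a fitted effect of over 70% in size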
Procedure, shortened: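 Untransfected S16 rat Schwann cells; compound 24 h, 37 °C/5% CO2; CellTiter-Glo ATP luminescence. % activity vs no-cell wells and DMSO controls (0%); concentration-effect curves classed by r2, response magnitude, activity.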

C[C@@H]1[C@H](O)[C@@H](C)/C=C/C=C/C=C/C=C/C=C/C=C/C=C/[C@H](O[C@@H]2O[C@H](C)[C@@H](O)[C@H](N)[C@@H]2O)C[C@@H]2O[C@](O)(C[C@@H](O)C[C@@H](O)[C@H](O)CC[C@@H](O)C[C@@H](O)CC(=O)O[C@H]1C)C[C@H](O)[C@H]2C(=O)O
19.3%: max response [33]
inactive: outcome [1] | outcome [2] | outcome [3] | outcome [4] | outcome [5] | outcome [6] | outcome [7] | outcome [8] | outcome [9] | outcome [10] | outcome [11] | outcome [12] | outcome [13] | outcome [14] | outcome [15] | outcome [16] | outcome [17] | outcome [18] | outcome [19] | outcome [20] | outcome [21] | outcome [22] | outcome [23] | outcome [24] | outcome [25] | outcome [26] | Potency [27] | outcome [28] | outcome [29] | Potency [30] | Potency [31] | outcome [32] | outcome [34] | outcome [35] | activity change % (negative = inhibition) [36] 2.02% | Potency [37] | Potency [38] | outcome [39]
